# The list is not random: actives were taken first. Their share in the collection is about 1.6%.
# p53ts 32C kill – qHTS Screen for Compounds that Selectively Target Cancer Cells with p53 Mutations: Cytotoxicity of p53ts Cells at the Permissive Temperature | 130,000 compounds, 0.93% hits | AID 924, 2007 | Potency, µM (doses to about 46.1 µM), hits mostly cytotoxic | H1299-p53A138V at 32C, ATP luminescence viability, 24 h; also: nearly all actives have a fitted effect of over 55% in size
#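 Cells: H1299 p53ts (A138V), 600/well, pre-incubated 16–30 h at 37C. Cpd up to 46 uM, 24 h, 32C. Readout: ATPlite luminescence, 20 min RT. Normalization: DMSO vs tamoxifen 100 uM. AC50 by Hill equation.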
# IkB signaling – IkB Signaling. Potency, µM (titrated, usually from 57.1 µM). ABC-DLBCL IkBa-CBG/CBR dual luciferase ratio, 4 h; response scale: scaled: untreated 0%, proteasome inhibitor 100%. 110,000 compounds, 0.04% hits; active = well fitted curve in the direction sought with a large enough effect in the signal ratio, not every such curve was filed as active; inconclusive = small, poorly fitted or top-dose-only effect, or a change in a side signal; the % refers to the signal ratio;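 also: the direction sought is a rising ratio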
#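 Curves were fitted separately to fusion (green), unfused (red) and ratio luminescence, then classed by r2, magnitude and activity. Cells: OCI-Ly3, 4 h compound plus doxycycline at 37C; 10 uM MG-132 defined full response.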
# Peg3 imprint – qHTS Assay for Compounds that Induce Erasure of Genomic Imprints; mouse ES Peg3-LacZ reporter, beta-gal luminescence, 40 h; Potency, µM (highest dose often 60.7 µM), most hits filed as activators; 110,000 compounds, 0.02% hits
#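 Gelatin-coated wells received 300 freshly trypsinized female ES cells with a Peg3LacZ-Neo reporter on the maternal allele, then incubated 40 hours at 37C. BetaGlo was added for 5 minutes at room temperature before a single luminescence read.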
# p53ts 39C tox – qHTS Screen for Compounds that Selectively Target Cancer Cells with p53 Mutations: Cytotoxicity of p53ts Cells at the Nonpermissive Temperature. Potency, µM (titrated, usually from 46.1 µM), actives largely listed as cytotoxic. 130,000 compounds, 1.5% hits. AID 902, 2007. H1299-p53A138V viability at 39C, ATP luminescence, 24 h; also: nearly all actives have a fitted effect of over 55% in size
# A number is an active result; 0 = inactive; ? = inconclusive; - = not tested or not shown; [ ] = dose if it differs, or a comment. Unless noted, calls follow the shape of the dose curve; as a rule, active = well fitted curve in the direction sought with a large enough effect; inconclusive = small, poorly fitted or top-dose-only effect, or another doubt; inactive = no such curve, though single readings can be large; an effect the other way counts as inactive or inconclusive.
SMILES,p53ts 32C kill,IkB signaling,Peg3 imprint,p53ts 39C tox
O=C(Nc1ccon1)c1csc2c1CCCC2,0,0,0,0
Cc1ccc(C)c(N2CCN(CCCNC(=O)Cn3c(-c4cccs4)cc4ccccc43)CC2)c1,0,-,-,-
CC(=O)c1ccc(NC(=O)/C=C/c2ccc(C)o2)cc1,7.9µM,?,0[10.9 µM],10µM
Cn1c(=O)n(C)c2cc(NS(=O)(=O)c3ccc(F)cc3)c(NCc3ccccc3)cc21,0,?,0[10.9 µM],0
O=c1c2c(nc3cc(-c4ccc(F)cc4)[nH]n13)CCCC2,12.6µM,?,0,10µM
Cc1c(Cl)cccc1Nc1nn2c(=O)c3ccc(C(=O)NCCc4ccccc4)cc3nc2s1,?,?,0[10.9 µM],?
C#CCOc1c(Br)cc(C2C(C(=O)OC)=C(C)NC3=C2C(=O)c2ccccc23)cc1OCC (stereo not drawn),0,?,0[10.9 µM],0
COc1cccc(C(=O)Nc2ccc(C)cc2)c1,15.8µM,?,0,15.8µM
COc1cc(OC)cc(-c2nc3ccccc3c(=O)o2)c1,0,-,-,0
CCOc1ccc(OCc2cccc(C(=O)N3CCCC3)c2)cc1,?,0,0,?
Cc1cc2nc(-c3cccnc3SCC(=O)NCc3ccco3)[nH]c2cc1C,5.01µM,?,0,5.01µM
O=C(Cn1c(=O)n(-c2ccccc2)c(=O)c2ccc(C(=O)NCc3ccc4c(c3)OCO4)cc21)Nc1ccc(Br)cc1F,0,0,0[10.9 µM],13µM
CCC(=O)N1CCc2cc(Br)cc(S(=O)(=O)CCC(=O)Nc3cccc(Cl)c3)c21,0,?,0[10.9 µM],0
COc1ccc(NC(=O)CCCS(=O)(=O)c2nc(-c3ccccc3OC)cc(C(F)(F)F)n2)c(OC)c1,?,?,0[10.9 µM],?
CCCCCCCNS(=O)(=O)c1cccc2c(Cl)cccc12,0,?,0,?
O=C(CSc1nc2nccnc2c(=O)n1CCc1c[nH]c2ccccc12)Nc1ccc(F)cc1,0,0,0[10.9 µM],0
CCOc1ccc(C2CC(=O)c3c([nH]c(C(=O)OCCOc4ccccc4)c3C)C2)cc1 (stereo not drawn),?,0,0[10.9 µM],?
COC(=O)N1CCC2(CC1)CN(c1cccc(-c3ccccc3)c1)C2,0,0[11.4 µM],-,0
COc1ccc(-c2cn3ccc4ccccc4c3n2)cc1,?,-,-,11µM
CCC(C)C(=O)N1CCc2cc(-c3csc(N)n3)ccc21 (stereo not drawn),10µM,0,0,12.6µM
COc1cc(SC)ccc1C(=O)Nc1ccc2c(c1)OCCO2,10µM,?,0,12.6µM
COc1ccc(NC(=O)CSc2nnc(NC(=O)NC3CCCCC3)s2)cc1OC,10µM,?,0[10.9 µM],7.9µM
CC(=O)N1CCc2cc(NC(=O)c3ccc(C)cc3)ccc21,6.3µM,0,0,10µM
Cc1cc(C(=O)CN2C(=O)c3ccccc3S2(=O)=O)c(C)n1CC1CCCO1 (stereo not drawn),2.5µM,0,0,1µM
CN(c1ccccc1)S(=O)(=O)c1ccc(NC(=O)c2nc(S(C)(=O)=O)ncc2Cl)cc1,?,?,0[10.9 µM],3.16µM
SMILES,p53ts 32C kill,IkB signaling,Peg3 imprint,p53ts 39C tox
O=C(O)c1ccc(Cl)cc1Cl,0[1.84 µM],0,0,0
COc1ccc(OC)c(NC(=O)c2sc3nc4c(cc3c2N)CCCCCC4)c1,?,?,0[10.9 µM],13µM
O=C(NCCN1CCOCC1)c1cc(-c2ccc(O)cc2)on1,0,0,0,0
CCCNC(=O)c1ccc2c(c1)nc1n2CCCCC1,13µM,?,0[10.9 µM],6.3µM
CC(C)(C)c1cc(O)c(C(C)(C)C)cc1O,0,0,0,0
Cc1cc(C)c(OCC(=O)N(Cc2ccc(N(C)C)cc2)CC2CCCO2)c(C)c1 (stereo not drawn),0,?,0[10.9 µM],0
CCN1C=CC(=C2C(=O)c3ccccc3C2=O)C=C1,0.25µM,?,0,0.25µM
NS(=O)(=O)c1ccc(N=Nc2nc3[nH]cnc(=S)c3[nH]2)cc1,0[9.22 µM],0[11.4 µM],0[10.9 µM],0[9.22 µM]
Cc1ccccc1OCCn1c(=N)n(C(C)C)c2ccccc21,0,?,0[10.9 µM],?
Cc1ccccc1S(=O)(=O)Cc1ccc(C(=O)N2CCN(c3cccc(Cl)c3)CC2)o1,0,?,0[10.9 µM],?
Cc1c(Cl)cccc1-c1ccc(/C=C(\C#N)c2nc3ccccc3[nH]2)o1,?,0,0[10.9 µM],13µM
Cc1nc2cc(NC(=O)NCc3ccco3)ccc2n1C,0,0,0,0
Cc1ccc(CNC(=O)CCCCCn2c(=O)c3sccc3n(CC(=O)C(C)(C)C)c2=O)cc1,0,0,0[10.9 µM],0
CCOC(=O)c1ccc(NC(=O)c2nc(S(=O)(=O)Cc3ccccc3)ncc2Cl)cc1,0,0,0[10.9 µM],12.6µM

# Compound activity as filed in PubChem.
